Shown are actives, neighbours in structure and some others; about 7.6% of the full set was active somewhere.
M1 antag: antagonists of rat M1 muscarinic receptor; Muscarinic acetylcholine receptor M1 (Rattus norvegicus), P08482; CHO-M1 cells, Fluo-4 calcium, ACh EC80 antagonist mode; active compounds read low; B-score at 10 µM; 64,000 compounds, 3.4% hits;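 active = calcium fluorescence response, raw or row-and-column corrected B-score, differing from the plate sample mean either way at a set confidence level, mostly lower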
Cav32 inh: Cav3.2 calcium influx blockers – cell-based, Fluo-4 calcium fluorescence, FDSS, MLSMR library, primary screen | 100,000 compounds, 4% hits | B-score at 10 µM | Voltage-dependent T-type calcium channel subunit alpha-1H (Homo sapiens), O95180 | Cav3.2-expressing cells; active compounds read low | AID 449739, 2010;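 active = single-dose well whose peak fluorescence ratio is a statistical outlier from its plate by either plate-standardised score or position-corrected B-score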
Target sequence (O95180 whole entry, looked up): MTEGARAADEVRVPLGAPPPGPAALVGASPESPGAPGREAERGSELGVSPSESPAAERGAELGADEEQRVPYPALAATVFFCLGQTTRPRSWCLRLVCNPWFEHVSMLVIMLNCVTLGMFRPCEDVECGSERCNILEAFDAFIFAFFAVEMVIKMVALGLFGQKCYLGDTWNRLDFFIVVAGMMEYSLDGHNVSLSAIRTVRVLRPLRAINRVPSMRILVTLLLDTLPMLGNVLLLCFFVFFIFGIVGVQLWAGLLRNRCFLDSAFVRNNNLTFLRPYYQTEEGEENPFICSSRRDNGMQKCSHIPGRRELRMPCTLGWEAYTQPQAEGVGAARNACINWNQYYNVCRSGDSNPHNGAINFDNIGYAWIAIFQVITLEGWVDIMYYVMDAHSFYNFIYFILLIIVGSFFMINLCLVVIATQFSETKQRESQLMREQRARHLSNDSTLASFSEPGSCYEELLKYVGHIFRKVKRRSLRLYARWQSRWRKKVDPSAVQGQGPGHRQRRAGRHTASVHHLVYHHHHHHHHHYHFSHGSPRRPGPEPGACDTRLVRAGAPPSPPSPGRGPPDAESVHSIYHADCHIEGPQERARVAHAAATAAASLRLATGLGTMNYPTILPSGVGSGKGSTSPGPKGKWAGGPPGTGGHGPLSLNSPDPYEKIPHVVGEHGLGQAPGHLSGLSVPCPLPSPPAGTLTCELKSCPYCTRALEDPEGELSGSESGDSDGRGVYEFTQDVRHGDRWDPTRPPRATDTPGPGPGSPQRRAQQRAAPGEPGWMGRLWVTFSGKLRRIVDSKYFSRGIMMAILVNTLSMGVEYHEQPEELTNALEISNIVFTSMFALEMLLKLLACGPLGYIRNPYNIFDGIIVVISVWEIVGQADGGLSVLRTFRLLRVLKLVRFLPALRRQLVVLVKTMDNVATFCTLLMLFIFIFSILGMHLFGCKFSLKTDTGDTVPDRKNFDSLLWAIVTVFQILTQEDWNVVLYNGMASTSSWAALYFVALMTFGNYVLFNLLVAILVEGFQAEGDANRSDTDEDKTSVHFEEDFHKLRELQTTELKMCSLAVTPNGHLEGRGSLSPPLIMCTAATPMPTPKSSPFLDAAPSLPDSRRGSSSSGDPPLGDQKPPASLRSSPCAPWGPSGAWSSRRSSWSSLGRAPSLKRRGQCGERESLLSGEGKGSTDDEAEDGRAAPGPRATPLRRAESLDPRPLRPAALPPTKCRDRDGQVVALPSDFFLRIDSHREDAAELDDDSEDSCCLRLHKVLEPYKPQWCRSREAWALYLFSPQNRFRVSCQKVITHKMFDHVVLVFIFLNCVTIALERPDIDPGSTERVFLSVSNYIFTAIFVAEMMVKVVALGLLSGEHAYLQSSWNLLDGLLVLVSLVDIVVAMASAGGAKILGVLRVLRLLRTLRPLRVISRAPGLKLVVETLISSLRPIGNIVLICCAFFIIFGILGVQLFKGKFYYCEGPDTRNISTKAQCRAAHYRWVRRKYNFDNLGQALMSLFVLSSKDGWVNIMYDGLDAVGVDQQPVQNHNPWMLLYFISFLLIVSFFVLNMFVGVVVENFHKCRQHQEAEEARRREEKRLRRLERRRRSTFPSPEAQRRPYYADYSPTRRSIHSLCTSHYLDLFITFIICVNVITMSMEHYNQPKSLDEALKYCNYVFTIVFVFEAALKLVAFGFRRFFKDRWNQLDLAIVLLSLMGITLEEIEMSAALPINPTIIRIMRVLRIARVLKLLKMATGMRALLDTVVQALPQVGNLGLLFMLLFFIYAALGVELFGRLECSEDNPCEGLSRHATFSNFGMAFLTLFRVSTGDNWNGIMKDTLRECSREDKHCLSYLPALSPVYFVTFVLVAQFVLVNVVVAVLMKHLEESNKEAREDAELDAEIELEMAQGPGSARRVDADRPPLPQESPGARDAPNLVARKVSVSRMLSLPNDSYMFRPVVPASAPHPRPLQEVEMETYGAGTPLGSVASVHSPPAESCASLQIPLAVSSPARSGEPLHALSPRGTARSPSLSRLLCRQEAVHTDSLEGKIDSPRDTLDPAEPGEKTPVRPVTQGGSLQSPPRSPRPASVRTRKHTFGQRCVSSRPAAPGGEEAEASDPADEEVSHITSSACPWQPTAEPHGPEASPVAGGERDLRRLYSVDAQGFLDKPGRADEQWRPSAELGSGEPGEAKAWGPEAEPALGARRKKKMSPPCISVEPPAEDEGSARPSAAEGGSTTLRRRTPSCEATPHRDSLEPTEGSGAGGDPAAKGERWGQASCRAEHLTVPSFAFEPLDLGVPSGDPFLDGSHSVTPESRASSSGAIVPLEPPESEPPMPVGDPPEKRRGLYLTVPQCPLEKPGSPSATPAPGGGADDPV
PLAP act: PLAP enzyme activators, biochemical, luminescence, HTS. activation fold at 20 µM. 96,000 compounds, 1.2% hits. purified PLAP enzyme, luminescent substrate read-out; active compounds read high; in the data active = activation fold above about 2
M1 ag: M1 muscarinic receptor agonists, primary screen, CHO-M1 cells, Fluo-4 calcium, agonist mode; 64,000 compounds, 3% hits; B-score at 10 µM; Fluo-4 calcium fluorescence; active compounds read high; Muscarinic acetylcholine receptor M1; AID 626, 2007;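 active = fluorescence rise, raw or as B-score row- and column-corrected plate score, outside the 99.7% band of its plate's samples, either direction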
M1 antag confirm: rat M1 muscarinic receptor antagonists, confirmation, CHO cells, Fluo-4 calcium, duplicate; shares compounds with M1 antag; AID 677, 2007; calcium response (max-min fluorescence) at 10 µM; 1,700 compounds, 43% hits; ACh EC80 antagonism; active compounds read low;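 active = calcium response below the same-plate mean of wells given acetylcholine alone at its 80%-effect dose, minus 3 SD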;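 note: raw fluorescence intensity difference in arbitrary instrument units and not normalized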
mGluR4 antag: human mGluR4 response to M1 antagonist hits, M1 allosteric modulator project, cell-based, antagonist mode, secondary assay 1 | shares compounds with M1 antag | CHO-mGluR4 calcium flux, Fluo-4 fluorescence, glutamate EC80; active compounds read low | fluorescence response (max-min) at 10 µM | 1,700 compounds, 0.9% hits;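 active = fluorescence response below the plate's average for near-maximal glutamate wells, less 3 SD of those wells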;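 note: raw unnormalized fluorescence span taken in the window right after glutamate addition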
Numbers without * were called inactive.

Results for COc1ccc(/C(N)=C/C(=O)C(C)(C)C)cc1 ?
M1 antag: -3.5*; Cav32 inh: -1.1; PLAP act: 0.9; M1 ag: -0.57; M1 antag confirm: 554; mGluR4 antag: 216

What do the screens show for `CN1CCc2c(sc3ncn4nc(-c5ccccc5O)nc4c23)C1`?
M1 antag: -3.7*; PLAP act: 1.8; M1 ag: -0.13; M1 antag confirm: 353*; mGluR4 antag: 248

Results for Cc1ccc(Cn2nnc3c(=O)n(CC(=O)N4CCN(c5ccccc5)CC4)cnc32)cc1 ?
M1 antag: -4.7*; Cav32 inh: -1.5; PLAP act: 0.7; M1 ag: -2.5; M1 antag confirm: 656; mGluR4 antag: 205

How did CCN(CC)CCCNC(=O)c1cc2c(-c3ccc(Cl)cc3)nn(C)c2s1 do in these assays?
M1 antag: -6.6*; Cav32 inh: 0.031; PLAP act: 1.6; M1 ag: 0.033; M1 antag confirm: 419; mGluR4 antag: 220

How did COc1ccc(NC(=O)C2CCCO2)cc1 (stereo not drawn) do in these assays?
Cav32 inh: 1.1

What do the screens show for `O=C(CN1CCOCC1)Nc1nc2ccc(Br)cc2s1`?
Cav32 inh: -0.59; PLAP act: 1.9

What do the screens show for `CCCCOC(=O)c1ccc(NC(=O)CSc2nncn2C)cc1`?
M1 antag: 0.069; Cav32 inh: 0.072; PLAP act: 1.6; M1 ag: -0.55

How did COc1ccc(-n2c(SCC(=O)Nc3ccccc3)nnc2-c2ccoc2C)cc1 do in these assays?
Cav32 inh: -1.1

How did COc1cc(C2N(c3ccc(F)cc3)C(=O)C3CCCN32)cc(OC)c1OC (stereo not drawn) do in these assays?
M1 antag: -4.4*; Cav32 inh: -0.014; PLAP act: 1.7; M1 ag: -0.16; M1 antag confirm: 634; mGluR4 antag: 237

What do the screens show for `O=P(O)(O)CCP(=O)(c1ccccc1)c1ccccc1`?
M1 antag: 0.93; Cav32 inh: 0.00048; PLAP act: 1; M1 ag: -0.51

Results for Clc1cccc(-c2nnc(-c3ccccc3)o2)c1 ?
M1 antag: -1.7*; Cav32 inh: -1.4; PLAP act: 0.8; M1 ag: -0.33; M1 antag confirm: 699; mGluR4 antag: 252

Results for CC1(C)C(c2ccccc2)=[N+]([O-])CN1O ?
M1 antag: -0.7; Cav32 inh: 1.3; PLAP act: 0.9; M1 ag: 0.033

Results for C=CCc1ccc(OCC(O)CN2CCCCC2C)c(OC)c1 (stereo not drawn) ?
M1 antag: -2.5*; Cav32 inh: 0.95; PLAP act: 1.5; M1 ag: 0.046; M1 antag confirm: 574; mGluR4 antag: 238

What do the screens show for `Cc1ccc(NC(=O)N2CCCN(Cc3ccc(F)cc3)C2)cc1C`?
M1 antag: -5.1*; Cav32 inh: 0.16; PLAP act: 0.8; M1 ag: -0.32; M1 antag confirm: 592; mGluR4 antag: 283

Results for Cc1cc(C(=O)N[C@H](c2ccccc2)[C@@]2(C)C[C@@H]2[C@@H](C)C(=O)Nc2ccc3ccccc3c2)no1 ?
Cav32 inh: -0.034

Results for Cn1c(SC2C(=O)CC(C)(C)CC2=O)nnc1-c1ccco1 ?
M1 antag: -12*; Cav32 inh: 0.19; PLAP act: 1.1; M1 ag: 0.03; M1 antag confirm: 675; mGluR4 antag: 199

Results for Cn1c(SCc2ccc(Cl)cc2)nc(C(F)(F)F)cc1=O ?
Cav32 inh: 0.035; PLAP act: 1.1

Results for COc1ccccc1-c1noc(-c2ccccc2C(=O)Nc2ccccc2)n1 ?
M1 antag: 0.22; Cav32 inh: -0.025; PLAP act: 1; M1 ag: 0.23

Results for COc1ccc(-c2[nH]ncc2-c2cnn(-c3ccccc3)c2)c(O)c1 ?
M1 antag: -3.3*; Cav32 inh: -0.062; PLAP act: 2*; M1 ag: 0.38; M1 antag confirm: 553; mGluR4 antag: 202

How did CCOC(=O)N1CCN(C(=O)C2CCCN(Cc3nc(-c4ccc(Cl)cc4)oc3C)C2)CC1 (stereo not drawn) do in these assays?
M1 antag: -3.8*; PLAP act: 1.6; M1 ag: 0.48; M1 antag confirm: 343*; mGluR4 antag: 233

Results for CCc1ccc(CN(C)CCc2ccccn2)cc1 ?
M1 antag: -7.3*; Cav32 inh: 0.36; PLAP act: 1.3; M1 ag: 0.34; M1 antag confirm: 357*; mGluR4 antag: 208

How did O=C(COc1ccc(Cl)cc1Cl)NC(=O)N1CCOCC1 do in these assays?
M1 antag: 0.98; Cav32 inh: -0.083; PLAP act: 0.9; M1 ag: -0.47

What do the screens show for `COc1ccc2nc(NC(=O)Cc3cccs3)sc2c1`?
Cav32 inh: 0.081; PLAP act: 0.8

What do the screens show for `Cc1ccc(-n2c(C)cc(C(=O)CSc3nnnn3C)c2C)cc1`?
M1 antag: -1.8*; Cav32 inh: -2.5; PLAP act: 1.7; M1 ag: -0.19; M1 antag confirm: 574; mGluR4 antag: 222

Results for Cc1ccccc1OCc1nnc2c3cnn(C)c3ncn12 ?
M1 antag: 0.47; Cav32 inh: 0.24; PLAP act: 1.1; M1 ag: -0.45

Results for CCN1CCc2nc(SCC(=O)Nc3ccc(OC)cc3)c(C#N)cc2C1 ?
M1 antag: -0.73*; Cav32 inh: 0.83; PLAP act: 1.3; M1 ag: -0.046; M1 antag confirm: 511; mGluR4 antag: 219

What do the screens show for `O=C(NCC1(c2ccccc2)CCCC1)C(=O)NCC1(c2ccccc2)CCCC1`?
Cav32 inh: 0.79

Results for CCC(O)(CCN1CCCCC1)c1ccccc1 (stereo not drawn) ?
M1 antag: -11*; Cav32 inh: 0.15; PLAP act: 1; M1 ag: 0.35; M1 antag confirm: 111*; mGluR4 antag: 213

Results for Cc1cc(=O)n2nc(N3CCCC(C(=O)N4CCc5ccccc54)C3)sc2n1 (stereo not drawn) ?
M1 antag: -12*; Cav32 inh: 1.6; PLAP act: 1.1; M1 ag: 1.2; M1 antag confirm: 33*; mGluR4 antag: 224

What do the screens show for `CCCN1C2CCCC1CC(NC(=O)c1ccccc1F)C2` (stereo not drawn)?
M1 antag: -3.7*; Cav32 inh: -0.097; PLAP act: 0.8; M1 ag: -1.2; M1 antag confirm: 567; mGluR4 antag: 236

What do the screens show for `O=c1cc(CSc2ccc(S(=O)(=O)N3CCCCC3)cn2)nc2sccn12`?
M1 antag: 0.89; Cav32 inh: 1.5; PLAP act: 1.5; M1 ag: 0.74
